The list shows a part of the results. The true hit rate is not given.
Target: furin, P09958
Assay: furin cleavage Z-score vs untreated control; higher = more cleavage, active = 3.5 or more, inactive = 1 or less, 8 variable residues between constant flanks
Summary of the method: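 Peptides 8 residues long, fused to a cDNA oligonucleotide, were fixed to magnetic beads by the N-terminus and exposed to purified furin. The 0.01 ml reactions contained 50 mM HEPES pH 7.5 with CaCl2 and NaCl at 1:10 enzyme:substrate and ran 7.5, 15 or 30 min. For the cleavage Z-score, log counts of sequenced released DNA were compared with furin-free reactions, lowess-adjusted and scaled by median absolute deviation.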

Chain of furin, P09958 (P09958 whole entry): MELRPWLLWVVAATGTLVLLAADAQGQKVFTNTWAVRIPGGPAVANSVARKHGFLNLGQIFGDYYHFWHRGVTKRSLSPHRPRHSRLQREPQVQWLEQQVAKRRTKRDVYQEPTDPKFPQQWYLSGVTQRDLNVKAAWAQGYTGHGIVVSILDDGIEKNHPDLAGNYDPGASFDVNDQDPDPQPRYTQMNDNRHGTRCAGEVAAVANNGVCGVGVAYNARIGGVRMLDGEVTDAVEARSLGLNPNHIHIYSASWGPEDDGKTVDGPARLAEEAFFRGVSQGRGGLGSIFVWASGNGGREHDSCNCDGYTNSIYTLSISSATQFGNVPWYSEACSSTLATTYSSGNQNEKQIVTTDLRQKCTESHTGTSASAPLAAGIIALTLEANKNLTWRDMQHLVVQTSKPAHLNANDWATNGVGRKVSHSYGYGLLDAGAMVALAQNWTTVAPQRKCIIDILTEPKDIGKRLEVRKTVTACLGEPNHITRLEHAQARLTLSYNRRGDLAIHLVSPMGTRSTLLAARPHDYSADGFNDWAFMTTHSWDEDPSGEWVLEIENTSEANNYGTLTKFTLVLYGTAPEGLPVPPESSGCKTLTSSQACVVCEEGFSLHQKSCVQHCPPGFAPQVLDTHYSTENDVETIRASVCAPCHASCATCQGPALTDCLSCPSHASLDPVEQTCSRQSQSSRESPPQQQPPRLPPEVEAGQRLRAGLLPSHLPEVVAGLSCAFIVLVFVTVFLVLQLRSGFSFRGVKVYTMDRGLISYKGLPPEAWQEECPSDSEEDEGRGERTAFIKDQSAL

Row | Sequence | furin cleavage Z-score (7.5 min) | furin cleavage Z-score (15 min) | furin cleavage Z-score (30 min)
1 | CARYRRTVGIAGNASASA [FS-2851] | 2.96 | 3.86 (active) | 6.08 (active)
2 | CARMCRVAGWAGNASASA [FS-2046] | 0.157 (inactive) | -0.469 (inactive) | 0.75 (inactive)
3 | CAQCTTPCSGAGNASASA [HC1962] | -0.946 (inactive) | 0.921 (inactive) | -0.234 (inactive)
4 | CAYCTTPCSGAGNASASA [HC1949] | -0.657 (inactive) | -1.14 (inactive) | -0.156 (inactive)
5 | CASEECSQHLAGNASASA [HC1677] | 1.1 | 1.14 | 0.289 (inactive)
6 | CAVPSRQSRAAGNASASA [FS-207] | 7.32 (active) | 8.36 (active) | 8.3 (active)
7 | CALPSRQKKAAGNASASA [FS-1365] | 0.168 (inactive) | 0.828 (inactive) | 1.92
8 | CACSFTTLPAAGNASASA [HC499] | -0.00686 (inactive) | 0.0583 (inactive) | 0.931 (inactive)
9 | CAVRSRMRRAAGNASASA [FS-1500] | 11 (active) | 10.2 (active) | 8.12 (active)
10 | CAVRSRHLRAAGNASASA [FS-632] | 9.71 (active) | 9.82 (active) | 8.62 (active)
11 | CAPSFRDRRAAGNASASA [FS-1244] | 9.04 (active) | 11.1 (active) | 9 (active)
12 | CAGPLWILQAAGNASASA [HC609] | 1.21 | -0.216 (inactive) | 0.172 (inactive)
13 | CAMEEISQHLAGNASASA [HC5] | 1.45 | 0.702 (inactive) | -0.262 (inactive)
14 | CAHLHAPTGSAGNASASA [HC774] | -0.0824 (inactive) | 0.739 (inactive) | 0.623 (inactive)
15 | CAPQDVKFPGAGNASASA [HC170] | 0.0199 (inactive) | -1.23 (inactive) | 0.673 (inactive)
16 | CAVEGEVQIVAGNASASA [HC688] | -0.863 (inactive) | -0.579 (inactive) | -0.88 (inactive)
17 | CASIARQKRIAGNASASA [FS-562] | 4.19 (active) | 2.74 | 5.27 (active)
18 | CAERLRQKRIAGNASASA [FS-1194] | 4.13 (active) | 5.45 (active) | 4.4 (active)
19 | CARSLRSWLIAGNASASA [FS-1974] | 0.545 (inactive) | 0.463 (inactive) | 0.528 (inactive)
20 | CALHRRQKRIAGNASASA [FS-821] | 9.03 (active) | 10.1 (active) | 10.5 (active)
21 | CAMSTRKARIAGNASASA [FS-277] | 1.25 | 1.83 | -0.362 (inactive)
22 | CASITRMKRIAGNASASA [FS-719] | 6.03 (active) | 8.1 (active) | 7.63 (active)

From the supplement of paper PMC3545927
